NADH enzymes – blocks coupling enzymes of NAD/NADH assays; coupled PK/LDH NADH assays, four targets; IC50, µM (series often up to 10 µM); 65,000 compounds, 0.02% hits; AID 774;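 active means single-dose screening hits from any of four coupled enzyme assays that gave an IC50 when retested across doses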;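 further: the DPM-DC format reads NADH fluorescence rather than 340 nm absorbance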
Spn MK inh – S. pneumoniae mevalonate kinase inhibition; inhibition, % at 10 µM; purified MK, PK/LDH-coupled NADH absorbance 340 nm; 65,000 compounds, 0.48% hits; AID 555;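 active means ranked among the strongest by inhibition in the single 10 µM screen, a fixed top-ranked set picked for dose follow-up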
Fluor 339 460 – intrinsic fluorescence of library compounds, ex339/em460 – biochemical, MLSMR library, data from DPM-DC assay, artefact control, profiling panel. fluorescence fold increase at 10 µM. AID 709. compound autofluorescence, ex339/em460 nm, NADH buffer; active compounds read high; 1 = no-compound wells, NADH background. 65,000 compounds, 5.5% hits;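 active means at 10 µM, mean starting fluorescence two-fold or more over control wells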;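 further: signal is the first read of a kinetic run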
Abs 340nm – compound absorbs light at 340 nm; compound absorbance at 340 nm, fold over control; fold change at 10 µM; 65,000 tested, under 10 active; AID 708;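 active means at 10 µM dose, initial 340 nm absorbance at least 2 fold that of control wells; inactive means change under 2 fold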;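 further: initial absorbance extrapolated from kinetic A340 decline of NADH oxidation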
PMK inhibit – inhibitors of Streptococcus pneumoniae phosphomevalonate kinase. purified PMK, PK/LDH-coupled NADH absorbance 340 nm. 65,000 compounds, 0.49% hits. AID 539. inhibition, % at 10 µM;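 active means top-ranked compounds by inhibition in the single 10 µM screen, taking a fixed number of the strongest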
Spn DPM-DC inh – inhibitors of Streptococcus pneumoniae diphosphomevalonate decarboxylase | purified DPM-DC, PK/LDH coupled NADH fluorescence | calls only at 10 µM | 65,000 compounds, 0.49% hits;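 active means the 320 compounds with the highest percent inhibition in the single-dose primary screen, excluding strongly autofluorescent ones, cut at about 32% in these data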;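 further: kinetic rate of NADH fluorescence loss reporting ADP formed by the decarboxylase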
Of the large screens only hits and unclear results are named; the others gave an inactive call. A selection: hits, their analogues and other compounds. The true share with any hit is near 6.8%.

Cc1ccc(C)c(S(=O)(=O)Nc2ccccc2C(=O)Nc2cc(C)on2)c1	Fluor 339 460 2.2 (not shown: Spn DPM-DC inh)
CN(C)CCN(Cc1ccccc1)c1ccnc(N(C)C)c1C#N	Spn MK inh 56
CC1(C)CC(=O)C(C(C2=C(O)CC(C)(C)CC2=O)c2cccc(O)c2)C(=O)C1 (stereo not given)	PMK inhibit 29
Cc1occc1-c1nnc(SCC(=O)Nc2ccccc2N2CCCCC2)n1C	none
CCCC(O)(CCN(C)C)c1ccc(OC)cc1 (stereo not given)	none
COCC(=O)NC1CCN(C(=O)NCc2ccccc2)CC1	none
Cc1cc(C)n2cc(CSc3nc4cc(Cl)ccc4o3)nc2n1	Fluor 339 460 2.1
CC(C)C1N=C2c3ccccc3N=C(SCc3cc(=O)n4cc(Cl)ccc4n3)N2C1=O (stereo not given)	none
Oc1ccccc1C1=Nc2ncnn2C(c2ccc(F)cc2)C1 (stereo not given)	none
CC(C)CNC(=O)c1cc(-c2ccco2)on1	none
O=C(Nc1cc(C(F)(F)F)ccc1N1CCOCC1)C1Cc2ccccc2CN1C(=O)c1ccco1 (stereo not given)	none
Cc1ccc(CNC(=O)c2cc3c(=O)n4ccccc4nc3n(Cc3ccco3)c2=N)cc1	Fluor 339 460 2.3 (not shown: Spn DPM-DC inh)
Cc1cc(NCCCN2CCOCC2)n2nc(C)c(-c3ccc(F)cc3)c2n1	PMK inhibit 25.0
CCOC(=O)C1=C(C)NC(C)=C(C(=O)OC)C1c1cccc(Cl)c1Cl (stereo not given)	none
CC1(C(=O)O)CCC(C(=O)Nc2ccc(S(N)(=O)=O)cc2)C1(C)C (stereo not given)	none
COc1ccc2cc(CN(CC3COCCO3)S(=O)(=O)c3ccccc3)c(=O)[nH]c2c1 (stereo not given)	none
CC(c1ccco1)N(C(=O)CSc1ccc(Br)cc1)c1ccccn1 (stereo not given)	none
CCn1c(SCC(=O)Nc2ccc(NC(=O)c3ccco3)c(OC)c2)nc2ccccc2c1=O	Fluor 339 460 5.2 (not shown: Spn DPM-DC inh)
COc1cc(CCC(=O)N2CCN(c3ccc(N4CCOCC4)nn3)CC2)cc(OC)c1OC	Fluor 339 460 2.2 (not shown: Spn DPM-DC inh)
CC1(C)Cc2nc3sc4c(SCC(=O)NCc5ccco5)ncnc4c3cc2CO1	none
Cc1onc(-c2c(Cl)cccc2Cl)c1C(=O)Nc1ccc2c(c1)OCO2	PMK inhibit 28
N#Cc1c(-c2ccco2)cc(-c2ccccn2)nc1N	Fluor 339 460 3.7 (not shown: Spn DPM-DC inh)
COc1ccccc1N1CCN(CC(O)COc2ccc3c(C)cc(=O)oc3c2)CC1 (stereo not given)	none
CC(C)n1c(=NC(=O)c2ccco2)c(C#N)cc2c(=O)n3ccccc3cc21	Fluor 339 460 2.9 (not shown: Spn DPM-DC inh)
COc1ccc(-n2nnc3c(SCC(=O)NCC4CCCO4)ncnc32)cc1 (stereo not given)	none
Cc1ccccc1Cn1ccc(NC(=O)c2cc3nc(-c4ccco4)cc(C(F)(F)F)n3n2)n1	Fluor 339 460 3.8 (not shown: Spn DPM-DC inh)
Cc1noc(C)c1S(=O)(=O)N1CCC(C(=O)Nc2ccc(OC(F)(F)F)cc2)CC1	none
C=CCn1c(SCc2nc3ccccc3c(=O)[nH]2)nnc1-c1cc2cc(Cl)ccc2o1	Fluor 339 460 2.08
Nc1nc(SCC(=O)NCc2ccco2)[nH]c(=O)c1-c1ccccc1	none
Cc1ccc(-c2nnc(N(C)C(=O)c3ccccn3)s2)cn1	none
CCOc1ccc2[nH]c(=O)c(CN(CCO)C(=O)c3ccc(F)cc3)cc2c1	Fluor 339 460 3.4
COc1ccccc1/C=C/CN1CCOCC1	Spn MK inh 44
CNC(=O)c1cc2c(=O)n3cccc(C)c3nc2n(C(C)C)c1=N	Fluor 339 460 3.8 (not shown: Spn DPM-DC inh)
O=S(=O)(Nc1ncnc2sc3c(c12)CCC3)c1ccc(Cl)s1	none
Fc1cccc(Cl)c1CSc1nnc(COc2cccc3cccnc23)o1	none
Cc1ccc(-c2cc(C(=O)NC3=NCCS3)c3cc(Br)ccc3n2)o1	none
CCN(CC)C(=O)c1cc2c(=O)n3ccccc3nc2s1	Fluor 339 460 2.1 (not shown: Spn DPM-DC inh)
O=C(COc1ccc2c(c1)C(=O)CC1(CCCCC1)O2)NCc1ccccn1	Fluor 339 460 5.1 (not shown: Spn DPM-DC inh)
COc1ccc(CNC(=O)CSc2ncnc3nc[nH]c23)cc1	none
CCOc1ccc(S(=O)(=O)Nc2ccccc2SC)c2cccnc12	none
Cc1ccc2oc(=O)c3cc(C(=O)N4CCN(C(=O)c5ccco5)CC4)sc3c2c1	none
COCCn1nnnc1C(c1cc2cc(C)ccc2[nH]c1=O)N1CCCCCC1 (stereo not given)	none
Cc1ccc2cc3cc(C(=O)NCCCN4CCCCCC4)oc3nc2c1	Fluor 339 460 5.1 (not shown: Spn DPM-DC inh)
Cc1nn(-c2ccccc2)c2nc(-c3ccco3)cc(C(=O)O)c12	Fluor 339 460 2 (not shown: Spn DPM-DC inh)
COc1cccc(-c2cn3nc4c(nc3n2)CCCC4)c1	Fluor 339 460 2.6
Cc1ccc(-c2cc3nc(C)cc(NCc4ccco4)n3n2)cc1	Fluor 339 460 3.3
Cc1cc2nc(-c3ccc(NC(=O)C(C)C)cc3)oc2cc1C	Fluor 339 460 2.19 (not shown: Spn DPM-DC inh)
COc1ccc(-c2nnc3ccc(SCC(=O)N4CCN(c5ccccc5)CC4)nn23)cc1	none
Cc1cccc2nc(C(F)(F)F)nc(=O)n12	none
COc1cc2cc(C(c3nnnn3C3CCCC3)N3CCCCC3)c(=O)[nH]c2cc1OC (stereo not given)	Fluor 339 460 3.54 (not shown: Spn DPM-DC inh)
CC(C)C(=O)Nc1nnc(-c2ccccc2)o1	none
CCC(C)[C@H](N)c1nnc(SCc2cccc(F)c2)o1 (stereo not given in full)	none
CN1CCN(c2ncnc3c2sc2nc(N4CCCC4)c4c(c23)CC(C)(C)OC4)CC1	none
Clc1ccc(C(c2nnnn2C2CCCC2)N2CCN(Cc3ccncc3)CC2)cc1 (stereo not given)	PMK inhibit 25
COC(=O)c1cnn2c3c(c(C)nc12)CCCC3	Fluor 339 460 4.8 (not shown: Spn DPM-DC inh)
Fc1ccc(CN2CCSCC2)cc1Br	none
O=C(c1ccccc1-c1nc2ccccc2[nH]1)N1CCCCC1	none
COC(=O)C1=CN(CCCN2CCCC2=O)C=C(C(=O)OC)C1c1cccs1	Fluor 339 460 4.8 (not shown: Spn DPM-DC inh)
Cc1cc(O)c(C=Nc2cccc(Cl)c2)c(=O)o1	Spn DPM-DC inh active
O=C(COc1ccc(OCc2ccccc2)cc1)NC1CCOC1=O (stereo not given)	none
CCOC(=O)Cn1c(=O)oc2cc(S(=O)(=O)Nc3ccc(N(CC)CC)cc3C)ccc21	none
Cc1ncsc1C(=O)NCc1ccc(N2CCCC2=O)cc1	none
CCOC(=O)c1sc2nc(NC(=O)c3cccs3)sc2c1C	Fluor 339 460 2.1 (not shown: Spn DPM-DC inh)
COc1cc2[nH]c3c(N4CCN(c5ccccn5)CC4)ncnc3c2cc1OC	Fluor 339 460 3.7 (not shown: Spn DPM-DC inh)
CCCCc1c(O)n2c(nc3ccccc32)[nH]c1=O	none
O=c1cc(-c2ccccc2)[nH]c2nc3ccccc3n12	Fluor 339 460 2.5 (not shown: Spn DPM-DC inh)
O=C(Cc1cn2ccsc2n1)OCc1nc2ccccc2s1	PMK inhibit 25
O=C(CSc1nnc2ccccn12)Nc1ccccc1C(=O)NC1CC1	Spn DPM-DC inh active
O=C(c1ccc(N2CCCCS2(=O)=O)cc1)N1CCN(c2ccc(N3CCOCC3)nn2)CC1	Fluor 339 460 2.1 (not shown: Spn DPM-DC inh)

Screens deposited in PubChem by SRMLSC.
